Reference: PubChem BioAssay (NCI)
The panel holds about 83,000 compounds, 20% with a hit somewhere; the sample as a whole holds those more often.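 48-hour exposure, single concentration, 96-well plates; percent growth endpoint where 0 means no net growth. Active: below 10.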 Values without a mark were called inactive. Active and inactive are the calls of the source.

What follows are molecules tested on HL-60(TB) leukemia (assay: NCI-60 one-dose screen, 48 h (100 = growth as untreated, 0 = no growth, -100 = all killed)). Conditions: 10 µM unless noted.

SMILES | growth
O=C1Nc2ccccc2/C1=C/c1cn(CCCn2c3ccccc3c(=O)c3ccccc32)c2ccccc12 | 84%
Cc1ccc(Nc2nc(N)nc(Nc3ccc4ccccc4c3)n2)cc1 | 22.5%
O=C1CNCCN1 | 99.5%
O=C(N/N=C/c1ccc(O)cc1O)c1ccc(Nc2ccnc(C(F)(F)F)c2)cc1 | 44.1%
O=[N+]([O-])c1cccc2nsnc12 | 104%
COc1nc2c(c(=O)n1C)CN(c1ccccc1)C(=O)CN2C | 93% [100 µM]
CCOc1cc(/C=N\NC(=O)C[N+](C)(C)C)ccc1O | 87.7%
O=C(Nc1cccc(C(F)(F)F)c1)Nc1ccc(OCc2nnc(-c3ccccc3)o2)c(F)c1 | -4.69% (active)
COc1cc(-c2nc3occn3c2-c2ccnc(NCCCNS(=O)(=O)c3ccc(O)cc3)n2)ccc1F | 95.3%
Cc1ccc(OC2=C(C#N)C(=N)N3C(=NN2)Sc2c(C)ccc(C)c23)cc1 | 109%
Cc1ccc(-c2csc(/N=C3\C(=O)Nc4ccccc43)n2)cc1 | -48% (active)
Cc1[nH]c(C(=O)Nc2ccc(C(=O)NCCN)cc2OC(C)C)c(Cl)c1Cl | -21.3% (active)
CCN1CCN(CC(=O)Nc2nc3ccc(NCc4ccc(Br)cc4)cc3s2)CC1 | 20.1%
CCN1CCN(Cc2ccc(NC(=O)Nc3cccc(-n4ccc5c(NC(=O)c6ccccc6)nccc54)c3)cc2C(F)(F)F)CC1 | 112%
N[C@@H](Cc1ccccc1)[C@@H](O)C(=O)NCc1ccc(F)cc1 | 101%
COCCn1cc(-c2csc(-c3c[nH]c4ccccc34)n2)c2cccnc21 | 14.1%
N#Cc1c(NC(=O)NCc2ccccc2)sc2c1CCCC2 | -4.95% (active)
COc1ccc2c(c1)/C(=N/c1n[nH]c(=S)s1)C(=O)N2 | 61.6%
CCCCCCCCCCC(CN(CC)CC)C(O)c1ccccc1 (configuration not stated) | 44.7%

SMILES | growth
CC1Cc2ccccc2N1NC(=O)c1ccc(Cl)c(S(N)(=O)=O)c1 (configuration not stated) | 92.3%
Nc1cc2c([nH]c[n+]2CC#CCCl)c(SCC#CCCl)n1 | -17.8% (active)
COc1ncc(-c2ccc3ncnc(Nc4cccc(Cl)c4)c3c2)cc1N(S(C)(=O)=O)S(C)(=O)=O | 49.7%
Oc1ccc(Cl)cc1CNc1nc2ccccc2[nH]1 | -56.6% (active)
Cn1c([N+](=O)[O-])cnc1/C=C1\Oc2ccc(Br)cc2C1=O | -12% (active)
O=C(CN1CCN(c2ccc(Cl)cc2)CC1)N1CCN(c2nnc(-c3ccc(Cl)cc3)c(-c3ccc(Cl)cc3)n2)CC1 | 41.4%
Nc1cccc2c(=S)c3ccccc3[nH]c12 | 107%
NC1[C@H](c2c[nH]c3ccccc23)c2c([nH]c3ccccc23)[C@H]1c1c[nH]c2ccccc12 (some centres not stated) | 119%
O=C(Nc1ccc(F)cc1)Nc1ccc(NC(=O)c2cc(Cl)nc3ccccc23)cc1 | 63.9%
CN1C(=O)N(C)C2C1NN=c1s/c(=C\c3ccc(C(F)(F)F)cc3)c(=O)n12 (configuration not stated) | -6.25% (active)
Cn1cc(-c2csc(-c3cn(CCN)c4ccc(Br)cc34)n2)c2cccnc21 | 41%
C[C@@H]1C[C@H]2C(=O)O[C@@H](C)[C@H](NC(=O)[C@H](Cc3cc(F)cc(F)c3)NC(=O)Nc3ccc(Cl)cc3F)C(=O)N3C[C@H](O)C[C@H]3C(=O)N3CCN(C)C[C@H]3C(=O)N[C@@H](C)C(=O)N2C1 | 30.1%
O=C1/C(=C/c2ccc(F)cc2)CN(Cc2cn(CCNc3ccnc4cc(Cl)ccc34)nn2)C/C1=C\c1ccc(F)cc1 | -27.6% (active)
COc1ccc(-c2csc3c2-n2cccc2C3=O)cc1O | -18.3% (active)
CC(=O)OC1Oc2ccccc2-c2oc(=O)c(-c3ccc(F)cc3)cc21 (configuration not stated) | 97.3%
COC(=O)c1cc(Nc2ccc(O)c3c2C(=O)c2c([N+](=O)[O-])ccc(O)c2C3=O)cc(C(=O)OC)c1 | 62.3%
O=C(Nc1ccncc1)C(=O)c1cn(S(=O)(=O)c2cccc(F)c2)c2ccccc12 | -9.88% (active)
CC1(C)CC[C@]2(C(=O)O)CC[C@]3(C)C(=CC[C@@H]4[C@@]5(C)C/C(=C/c6ccco6)C(=O)C(C)(C)[C@@H]5CC[C@]43C)[C@@H]2C1 | -16.4% [100 µM] (active)
